What all share (format): functional
In test [1] the target is Solute carrier family 2, facilitated glucose transporter member 1 (Homo sapiens) (UniProt P11166). Description: ST_JUDE_LEISH: Cytotoxicity at 2uM final concentration against transgenic Leishmania Mexicana promastigotes LmGLUT1 that are glucose transport deficient and complemented with the human glucose transporter GLUT1. Activity is measured by DNA content using SYBR green in vitro.

The target of test [2] is Hexose transporter 1 (Plasmodium falciparum) (UniProt O97467). Kind of test: ST_JUDE_LEISH: Cytotoxicity at 2uM final concentration against transgenic Leishmania Mexicana promastigotes LmPfHT that are glucose transport deficient and complemented with the Plasmodium falciparum hexose transporter. Activity is measured by DNA content using SYBR green in vitro.
In test [3] the target is Glucose transporter (Leishmania mexicana) (UniProt O61059). Kind of test: ST_JUDE_LEISH: Cytotoxicity at 2uM final concentration against transgenic Leishmania Mexicana promastigotes LmGT2 that are glucose transport deficient and complemented with the L. Mexicana glucose transporter 2. Activity is measured by DNA content using SYBR green in vitro.

Sequence of Solute carrier family 2, facilitated glucose transporter member 1 (Homo sapiens) (P11166 whole entry): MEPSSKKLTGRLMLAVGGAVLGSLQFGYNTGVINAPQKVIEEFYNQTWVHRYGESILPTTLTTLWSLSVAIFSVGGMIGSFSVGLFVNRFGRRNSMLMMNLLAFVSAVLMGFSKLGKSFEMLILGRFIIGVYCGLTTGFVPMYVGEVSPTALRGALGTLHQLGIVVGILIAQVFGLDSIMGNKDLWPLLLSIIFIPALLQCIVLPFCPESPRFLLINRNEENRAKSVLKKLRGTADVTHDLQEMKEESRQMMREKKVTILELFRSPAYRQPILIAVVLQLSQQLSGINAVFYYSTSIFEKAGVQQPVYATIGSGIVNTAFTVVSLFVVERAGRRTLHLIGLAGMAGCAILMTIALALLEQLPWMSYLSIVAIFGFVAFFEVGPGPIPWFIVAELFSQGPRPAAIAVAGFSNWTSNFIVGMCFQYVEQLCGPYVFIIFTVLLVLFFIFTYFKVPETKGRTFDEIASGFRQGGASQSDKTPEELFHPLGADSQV

For `CC(C)CNCc1cccc(-c2cccc(CN(CCCN3CCN(C)CC3)C(=O)CCC3CCCC3)c2)c1`, the inhibition in test [1] turned out to be 4.42%; in test [2], 3.07%; in test [3], 4.38%.

For `CCOCCCn1c(=N)c(C(=O)NC(C)c2ccccc2)cc2c(=O)n3cccc(C)c3nc21` (stereo not given), the inhibition in test [1] was determined as 7.84%; in test [2] it was 6.01%; in test [3], 3.81%.

For the compound `CS(=O)(=O)CCNCc1ccc(-c2ccc3c(Nc4ccc(Cl)cc4F)ccnc3c2)o1`, the inhibition in test [1] came to 2.59%; in test [2] it was 3.39%; in test [3], 4.36%.

Consider `CC(C)=C(C(=O)OCc1ccccc1)N1C(=O)[C@@H](NC(c2ccccc2)(c2ccccc2)c2ccccc2)[C@H]1[S+]([O-])CC(=O)OC(C)(C)C` (stereo not given in full), for which the figures for the inhibition in test [1], in test [2] and in test [3] were 0.68%, -0.01% and 0.75%, respectively.

`CCN(CC)CCNC(=O)c1ccc(NC(=O)c2cc3c(C)nn(-c4ccc(Cl)cc4)c3s2)cc1`: the inhibition turned out to be 2.43% in test [1], 2.37% in test [2] and 1.83% in test [3].

For `Oc1ccc(CCNc2nc(NCCCOc3cccc(CN4CCCCC4)c3Cl)nc(N3CCNCC3)n2)cc1`, the inhibition in test [1] came out at 3.62%; in test [2] it was 1.93%; in test [3], 3.74%.

As for `Cc1cccc2nc(-c3cccc(-c4cccc(CNCc5ccc(S(C)(=O)=O)cc5)c4)c3)[nH]c12`, the inhibition in test [1] was 1.64%; in test [2], 0.32%; in test [3], -0.24%.

For the compound `COc1ccc(CNC2CCN(C)CC2)cc1-c1ccc(S(=O)(=O)NCCc2ccccn2)c(C)c1`, the figures for the inhibition in test [1], in test [2] and in test [3] were 4.11%, 1.98% and 1.53%, respectively.

Turning to `Fc1cccc(COc2ccc(Nc3ncnc4ccc(-c5nnc(C(F)(F)F)o5)cc34)cc2Cl)c1`, the inhibition in test [1] was found to be 4.63%; in test [2], 4.57%; in test [3], 1.46%.

Regarding `NOCCCOc1ccc(Cl)cc1`, the values for the inhibition in test [1], in test [2] and in test [3] were 4.86%, 3.73% and 3.9%, respectively.

With `CCN(CC)CCCN(C(=O)c1cc2c(C)nn(-c3ccccc3)c2s1)c1nc(-c2ccc(OC)cc2)cs1`, the inhibition amounted to 10.5% in test [1], 9.13% in test [2] and 8.72% in test [3].

`O=C(Nc1nc2cc(S(=O)(=O)NCCc3ccc(F)cc3)ccc2n1CCCn1ccnc1)c1ccc(Cl)cc1`: the results for the inhibition in test [1], in test [2] and in test [3] were 1.74%, 2.83% and 1.86%, respectively.

With `CCOc1cc(C(=O)NCCN(C(C)C)C(C)C)ccc1-c1nc2cc(Cl)ccc2[nH]1`, the inhibition in test [1] is 2.57%; in test [2] it was 1.66%; in test [3] it was 3.92%.

For `COc1ccc(Oc2ccccc2CNCC2CCN(CC3CCCCC3)CC2)cc1`, the inhibition in test [1] was 6.31%; in test [2], -1.98%; in test [3], 2.13%.

Regarding `Cc1cccc(NC(=O)NCc2ccccc2)n1`, the values for the inhibition in test [1], in test [2] and in test [3] were 1.62%, 1.46% and 2.38%, respectively.

As to `CCC(C)NC(=O)Nc1ccc(-c2cccc(-c3nc4ccccc4[nH]3)c2)cc1` (stereo not given), the values for the inhibition in test [1], in test [2] and in test [3] were -0.78%, 4.24% and 5.49%, respectively.

Regarding `CCOc1cc2c(cc1OCC)C(c1ccc(O)c(Cl)c1)NCC2` (stereo not given), the inhibition worked out at 11.9% in test [1], 13.1% in test [2] and 10.3% in test [3].

Take `CNC(=O)c1ccccc1Nc1nc(Nc2cccnc2)ncc1C`: the inhibition in test [1] was -2.88%; in test [2], -0.32%; in test [3] it was -0.69%.

As for `Cn1ccc(C(=O)Nc2ccc3c(c2)CN(Cc2ccc(N4CCCC4)o2)CCC3)n1`, the results for the inhibition in test [1], in test [2] and in test [3] were 28.5%, 54.6% and -0.65%, respectively.

Regarding `COc1ccc2nccc([C@@H](O)CN3CCC(NC(=O)C(c4cc5ccccc5o4)N4CCN(Cc5ccccc5)CC4)CC3)c2c1` (stereo not given in full), the results for the inhibition in test [1], in test [2] and in test [3] were 3.8%, 1.35% and 0.77%, respectively.

As to `N#Cc1ccc(-c2ccc(C(=O)NCCCCN3CCC(c4ccc5c(c4OCC(N)=O)CCCC5)CC3)cc2)cc1`, the inhibition in test [1] stood at 1.23%; in test [2] it was 0.2%; in test [3] it was 1.1%.

For `N=C(NCCCCC1CCCCC1)c1cccc(C(=N)NCCCCC2CCCCC2)n1`, the inhibition in test [1] was determined as 0.33%; in test [2], 0.98%; in test [3], 0.14%.

Consider `CCCCC1(NC(=O)[C@@H](Nc2ccc(C#N)c3ccccc23)C2CCCCC2)CCCCC1`, for which the inhibition in test [1] was -1.28%; in test [2] it was -0.56%; in test [3] it was -0.93%.

With `O=C(Nc1ccc(Cl)c(Cl)c1)Nc1ccccc1N1CCNCC1`, the values for the inhibition in test [1], in test [2] and in test [3] were 0.02%, 0.2% and 1.04%, respectively.

On to `COc1ccc2nccc([C@@H](O)CN3CCC(NCc4nc5cc(F)ccc5o4)CC3)c2c1`, for which the inhibition in test [1] was determined as 8.07%; in test [2], 6.24%; in test [3] it was 1.01%.

Regarding `Clc1ccc(-c2cc3c(NCc4ccncc4)nccc3s2)cc1`, the inhibition in test [1] came out at 6.24%; in test [2], 4.38%; in test [3], 2.2%.

For `Cc1cc(C(=O)NCc2ccc(-c3c(C)noc3C)cc2)n(-c2ccc(Cl)cc2)n1`, the inhibition in test [1] came to 8.7%; in test [2], 7.89%; in test [3] it was 2.6%.

For `O=c1cc(NCCCNCc2cccc3c2OC(F)(F)O3)[nH]c2ccccc12`, the figures for the inhibition in test [1], in test [2] and in test [3] were 2.3%, 1.38% and 1.85%, respectively.

With `CCOc1cc(Cl)c(C(C)NC(=O)c2cccc(OC)c2)cc1OCC` (stereo not given), the inhibition in test [1] came out at 7.84%; in test [2], 7.46%; in test [3] it was 4.84%.

In the case of `Cc1ccc(C)c(CC(=O)N2CCC(n3c(C)nc4ccc(F)cc43)CC2)c1`, the figures for the inhibition in test [1], in test [2] and in test [3] were 4.03%, 3.03% and 2.07%, respectively.

For `O=S(=O)(Nc1cc2c(cc1O)CCN(C1CCC1)CC2)c1ccc(-c2ccc(F)cc2)cc1`, the inhibition is 5.67% in test [1], 8.27% in test [2] and 3.1% in test [3].

Turning to `COc1cc2ccccc2cc1CNCCCCCCNCc1cc2ccccc2cc1OC`, the inhibition in test [1] worked out at 5.18%; in test [2] it was 6.05%; in test [3], 5.15%.

Consider `CN1CCN(c2ccnc3ccc(NC(=O)Nc4cccc5ccccc45)cc23)CC1`, for which the inhibition in test [1] was 1.43%; in test [2], -0.09%; in test [3] it was 1.87%.

In the case of `CCCCCCc1cc(Oc2c(I)cc(C[C@H](N)C(=O)O)cc2I)ccc1O`, the values for the inhibition in test [1], in test [2] and in test [3] were 0.33%, 1.79% and -0.38%, respectively.

Turning to `Cc1cccc2nc(-c3ccc(-c4cccc(NC(=O)C(C)CN(C)C)c4)s3)[nH]c12` (stereo not given), the figures for the inhibition in test [1], in test [2] and in test [3] were -0.15%, 1.85% and 0.27%, respectively.

As a reminder, the inhibition is the change of the read-out against control, counted positive when it falls.

These data come from ChEMBL document CHEMBL3433997, “St. Jude Leishmania screening dataset” (2016).
